A selection: hits, their analogues and other compounds. The true share with any hit is near 2.4%.
GLP1R ag = agonists of human GLP-1 receptor. HEK293 GLP-1R CRE-luciferase, luminescence, 4-6 h; cells express a hypersensitive GLP-1R form. Potency, µM (top dose mostly 45.6 µM), inactives show at the top dose activation, most hits filed as activators. 0.007% of 380,000 active. AID 624172; note: potency is the fitted concentration of half-maximal effect; % of control where 0% means no effect
Target sequence (P43220 whole entry, looked up): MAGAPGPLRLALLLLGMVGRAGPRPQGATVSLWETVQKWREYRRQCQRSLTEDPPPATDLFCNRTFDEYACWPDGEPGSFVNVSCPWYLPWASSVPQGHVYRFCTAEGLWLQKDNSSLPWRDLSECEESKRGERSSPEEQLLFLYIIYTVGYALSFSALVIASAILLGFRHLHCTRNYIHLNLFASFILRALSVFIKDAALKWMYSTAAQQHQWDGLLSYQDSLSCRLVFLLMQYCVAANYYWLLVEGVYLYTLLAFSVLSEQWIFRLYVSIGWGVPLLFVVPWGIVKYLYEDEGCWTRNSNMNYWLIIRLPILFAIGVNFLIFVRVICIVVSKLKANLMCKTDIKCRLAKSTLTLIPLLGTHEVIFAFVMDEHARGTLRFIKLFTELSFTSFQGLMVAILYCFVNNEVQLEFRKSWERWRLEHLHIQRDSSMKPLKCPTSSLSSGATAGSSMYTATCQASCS
PTHR1 ag = PTHR1 (human) receptor agonism | Q03431 | HEK293 GP2 PTHR1 cells, GloSensor cAMP luminescence, 1 h | Potency, µM (series often up to 115 µM), without a hit: at the top dose activation, most hits filed as activators | 0.075% of 410,000 active | AID 743266; note: potency is the fitted concentration of half-maximal effect; nearly all actives have a fitted effect of over 55% in size
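HEK-293-derived GP2 cells expressing PTHR1 and a GloSensor cAMP reporter, 3,000/well, plated overnight, given luciferin plus IBMX (each 0.5 mM as added) for 1 h at 37 °C, then compound for 1 h at 37 °C. Luminescence was read after 15 min at room temperature.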
GLP-1R inv ag = acts as inverse agonist at human GLP-1 receptor | P43220 | HEK293 GLP-1R CRE-luciferase, luminescence, 24 h; GLP-1R form is constitutively active | Potency, µM (series often up to 38.3 µM), for inactives: at the highest dose activity change, negative = inhibition, most hits filed as inhibitors | 1.6% of 410,000 active | AID 624417; note: potency is the fitted concentration of half-maximal effect; % is set by controls: 0 for no effect and ±100 for the full control effect; nearly all actives have a fitted effect of over 55% in size
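Luminescence readout: a drop in cAMP-driven luciferase signal flags inverse agonism at a constitutively active GLP-1R stably expressed in HEK293. Compound exposure lasted 24 hr at 37 deg C, 5% CO2.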
TRHR ag = agonists of human TRH receptor; TRHR cells, calcium flux fluo-8, FDSS agonist mode; activation, % at 2 µM; 0.18% of 360,000 active; AID 493084; in the data active = activation above about 30%; note: 0% is about no effect
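Fluo-8-loaded TRHR cells; 10 s baseline, compound added, kinetic Ca2+ fluorescence read 1/s, agonist mode.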
HEK293 tox = cytotoxicity in counter-screen for GLP-1R inverse agonists; HEK293 cAMP-luciferase reporter cells, luminescence, 24 h; Potency, µM (top dose mostly 38.3 µM), for the others: at the highest dose activity change, negative = inhibition, most hits filed as inhibitors; 0.13% of 410,000 active; AID 624418;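 note: loss of luciferase light is scored as toxicity; potency is the fitted concentration of half-maximal effect; % is set by controls: 0 for no effect and ±100 for the full control effect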
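Step one: seed cells (200 cells/uL, DMEM with 10% Nu serum, 1% pen-strep). Step two: 12-hour incubation at 37 deg C. Step three: pin 23 nL compound, incubate 24 hr. Step four: add luciferase reagent, read luminescence 12 min later.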
TRHR PAM = allosterically enhances the human TRH receptor; TRHR cells, fluo-8 calcium fluorescence, EC20 TRH enhancement; AID 493056; 0.66% of 360,000 active; enhancement, % at 2 µM; P34981; in the data active = enhancement above about 30%; note: 0% is about no effect
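TRHR-expressing cells loaded with fluo-8 calcium dye were read kinetically (ex 480/em 530) during compound addition, then stimulated with an EC20 of TRH (10 nM final). Enhancement of the Gq-mediated intracellular calcium response was scored.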
Active calls of the source: *; i = inactive; ? = inconclusive; / = not tested or not shown; [ ] = another dose, or the depositor's remark. Unless noted, calls come from the whole dose curve; as a rule, active = well fitted curve in the direction sought with a large enough effect; inconclusive = small, poorly fitted or top-dose-only effect, or another doubt; inactive = no such curve, though single readings can be large; an effect the other way counts as inactive or inconclusive.

SMILES	GLP1R ag	PTHR1 ag	GLP-1R inv ag	TRHR ag	HEK293 tox	TRHR PAM
CCOc1ccccc1NC(=O)CN1C(=O)CC(c2ccc(C)c(C)c2)=Nc2ccccc21	/	5%	17%	1	5%	5
Nc1nonc1-n1nnc(C(=O)N/N=C/c2ccc(OCc3ccccc3F)cc2)c1CNc1ccccc1	2%	i	-17%	0	-24%	3
CCOC(=O)C(NC(C)=O)C(=O)Nc1ccc(C(C)C)cc1 (stereo not given)	3%	-19%	-10%	0	-15%	39*
COc1ccc(NC(=O)C(NC(=O)Cc2cccs2)c2ccc(OC)cc2)cc1 (stereo not given)	/	-1%	2%	1	-8%	0
Cc1ccc(-n2ncc(C(=O)Nc3ccc4c(c3)OCCO4)c2C2CCN(C(=O)OC(C)(C)C)CC2)cc1	/	-37%	-20%	2	19%	31*
Cc1n[nH]c(C)c1CCc1nc2c3ccccc3nc(SCC(N)=O)n2n1	1%	-13%	0%	0	-2%	33*
Cc1ccc(N(CC(=O)Nc2ccc(Cl)cc2)S(=O)(=O)c2cccc3nonc23)cc1	-4%	-14%	10µM*	0	-17%	-1
CCOC(=O)C1(CCCc2ccccc2)CCN(C(=O)Cc2nonc2C)CC1	-7%	-14%	11µM*	1	-9%	4
COc1cc(/C=N/NC(N)=O)ccc1OC(=O)c1ccco1	21%	i	7%	0	3%	-2
O=C(c1cc2sccc2n1Cc1ccccc1)N1CCCc2ccccc21	0%	i	10µM*	0	-3%	-5
CCOC(=O)c1c(NC(=O)CCCOc2ccccc2C)sc2c1CCC(C)C2 (stereo not given)	/	-46%	0%	0	0%	33*
COc1ccccc1N1CCN(/N=C/c2ccc(OC)c(OC)c2OC)CC1	7%	-21%	0%	-1	-13%	-24
O=C(NCC(c1cccs1)N1CCOCC1)c1cn(-c2ccccc2)nc1-c1ccccc1 (stereo not given)	3%	i	10µM*	1	-9%	5
COCCNC(=S)NCc1ccc2[nH]c3c(c2c1)CCCC3	-2%	i	?	1	4%	1
CCN(CC)CCSc1nc2c([nH]1)c(=S)n(C)c(=O)n2C	1%	-7%	?	/	5.6µM*	/
Cc1ccc(S(=O)(=O)N2CCOC2CNC(=O)C(=O)NCCN(C)C)cc1 (stereo not given)	2%	-11%	-42%	1	5%	37*
COc1ccc(-c2cc3c(=O)n(CC(=O)NCCCN4CCN(Cc5ccccc5)CC4)ncn3n2)cc1	5%	-39%	?	0	-16%	-4
COc1ccccc1NC(=O)Nc1ccc(S(=O)(=O)Nc2onc(C)c2C)cc1	-6%	i	11%	0	-11%	-2
Cc1ccc(C)c(NC(=O)CCN2CCc3ccccc3C2)c1	6%	i	11µM*	1	3%	-4
CC(C)CN(C(=O)Cn1nnc(-c2ccc(Cl)cc2)n1)C1CCS(=O)(=O)C1 (stereo not given)	2%	-13%	11%	/	-13%	/
O=C(CCc1ccccc1)NC1CC(=O)N(c2cccc(F)c2)C1 (stereo not given)	/	-6%	0%	0	7%	37*
N#CC1=C(N)Oc2cc(N)ccc2C1C1CCCCC1 (stereo not given)	1%	i	?	0	107%	9
COc1ccc(C2NC(=O)c3c(sc4c3CCN(C)C4)N2)cc1O (stereo not given)	/	i	-11%	0	4%	-4
CCOc1cc(CNCc2ccccc2)ccc1OCc1ccc(Cl)cc1	12%	-26%	11µM*	4	?	12
O=C(Cn1cc(C(=O)C2CC2)c2ccccc21)NCc1ccc2c(c1)OCO2	0%	i	6.3µM*	-1	-23%	-18
SMILES	GLP1R ag	PTHR1 ag	GLP-1R inv ag	TRHR ag	HEK293 tox	TRHR PAM
Cc1ccc(C)c(S(=O)(=O)NCCOC(=O)Nc2sc(=S)n(C)c2C)c1	0%	-16%[57.5 µM]	?	-1	-55%	2
O=C(CCSc1nc(-c2ccccc2)c(-c2ccccc2)o1)N1CCCCC1	13%	-93%	?	/	-5%	/
CCOC(=O)[C@]12CCCC=C1N(CCc1ccc(OC)c(OC)c1)C(=O)[C@H](CC(=O)NCCCCc1ccccc1)C2	/	3%	10µM*	/	-27%	/
COc1ccc(CNc2oc(COc3cccc(C)c3)nc2C#N)cc1	/	-94%	?	-1	7%	1
COCCNC(=O)C1CCCN(Cc2ccc(Cl)cc2)CC1 (stereo not given)	-2%	-2%	16%	/	-3%	/
CCCCCn1c(=S)[nH]c2ncccc2c1=O	-16%	i	18%	1	-12%	-2
COc1cc(C2C(C#N)=C(N)N(Nc3ccccc3)C3=C2C(=O)CC(C)(C)C3)ccc1OCc1cccc(F)c1 (stereo not given)	-13%	i	5.6µM*	1	-7%	-2
Cc1ccc(C2c3[nH]c4ccccc4c3CCN2C(=O)c2ccccc2Br)cc1 (stereo not given)	/	i	?	1	-9%	-2
CC(C)(C)NC(=O)Cc1ccc(Cl)c(Cl)c1	13%	i	?	0	-7%	0
O=C(N/N=C\c1cccc(OC(=O)c2ccco2)c1)c1ccc2c(c1)OCO2	-22%	-16%	-16%	6	4%	33*
CN1CCN(CCc2nc3cc(NC(=O)COc4ccc(Cl)cc4)ccc3n2C)CC1	4%	i	10µM*	0	-25%	-1
COc1cc(/C=C2\Oc3cc(O)ccc3C2=O)ccc1O	18%	-39%	81%	33*	82%	-7
CCN(C(=O)c1ccc2c(c1)OCO2)C12CC3CC(CC(C3)C1)C2	28%	-16%	11µM*	/	1%	/
Cc1ccc(CNC(=O)c2ccc(S(=O)(=O)Nc3c(C)n(C)n(-c4ccccc4)c3=O)cc2)cc1	11%	0%	-18%	0	-1%	-5
CC(/C=N/NC(=O)c1cccc(F)c1)=C\c1ccccc1	-6%	-17%	10µM*	0	0%	-4
CCN(CC)c1ccc(/C=C2\C(=N)N3N=C(CC(=O)N4CCOCC4)SC3=NC2=O)cc1	2%	-12%	3%	34*	49%	-5
COc1ccc(OCCCN2CCc3ccccc3C2)cc1	-3%	i	-43%	0	12%	0
